Assay outcomes (PubChem)
Peg3 promoter = Peg3 promoter activity inhibition | AID 588405 | inhibition, % at 20 µM | 1.7% of 360,000 active | HeLa PEG-Prom luciferase reporter, luminescence, overnight;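 active means inhibition of at least 50% at 20 µM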
TRPM1 prom inh = inhibitors of MITF-driven TRPM1 promoter in melanoma cells. AID 488899. 0.83% of 330,000 active. SK-MEL-5 TRPM1 promoter luciferase, 24 h. inhibition, % at 12.5 µM;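 active means mean inhibition across replicates of 60% or more, whatever share of single replicates reaches that level; inconclusive means some that reach 60%, reason not given; inactive means mean inhibition across replicates below 60%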
Shn3 3UTR inh = inhibitors of Schnurri-3 3'UTR reporter in osteoblasts | Clone20 osteoblast Shn3 3'UTR firefly luciferase, 24 h | 0.52% of 360,000 active | inhibition, % at 12.5 µM;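 active means mean inhibition of at least 75% with every replicate also reaching 75%; inconclusive means mean inhibition at least 75% but some replicate below; inactive means mean inhibition below 75%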;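 further: 0% = median of neutral control wells and 100% = pilot-screen positive control compound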
ABHD5 PLIN5 PPI = blocks binding of human ABHD5 to perilipin-5 | Q00G26+Q8WTS1 | Split G. princeps luciferase complementation, luminescence, 4 h | inhibition, % at 4 µM | 0.78% of 360,000 active;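 active means inhibition above the mean inhibition across every tested compound plus 3 SD, cut at about 22% in these data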;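 further: 0% = DMSO only wells and the 100% control is not disclosed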
Target sequence (Q00G26 whole entry, looked up): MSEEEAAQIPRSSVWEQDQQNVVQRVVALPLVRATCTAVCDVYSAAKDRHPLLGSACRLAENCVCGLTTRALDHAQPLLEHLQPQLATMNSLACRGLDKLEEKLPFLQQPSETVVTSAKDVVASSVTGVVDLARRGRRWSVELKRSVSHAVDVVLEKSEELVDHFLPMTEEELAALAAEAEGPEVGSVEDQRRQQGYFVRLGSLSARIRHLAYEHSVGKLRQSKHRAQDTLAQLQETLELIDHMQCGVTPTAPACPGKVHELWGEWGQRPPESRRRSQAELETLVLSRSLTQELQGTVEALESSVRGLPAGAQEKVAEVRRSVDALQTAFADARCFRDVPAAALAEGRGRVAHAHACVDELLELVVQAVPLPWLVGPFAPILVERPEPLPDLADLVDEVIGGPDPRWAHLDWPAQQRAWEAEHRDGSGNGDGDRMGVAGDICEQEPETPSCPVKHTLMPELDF
Target sequence (Q8WTS1 whole entry, looked up): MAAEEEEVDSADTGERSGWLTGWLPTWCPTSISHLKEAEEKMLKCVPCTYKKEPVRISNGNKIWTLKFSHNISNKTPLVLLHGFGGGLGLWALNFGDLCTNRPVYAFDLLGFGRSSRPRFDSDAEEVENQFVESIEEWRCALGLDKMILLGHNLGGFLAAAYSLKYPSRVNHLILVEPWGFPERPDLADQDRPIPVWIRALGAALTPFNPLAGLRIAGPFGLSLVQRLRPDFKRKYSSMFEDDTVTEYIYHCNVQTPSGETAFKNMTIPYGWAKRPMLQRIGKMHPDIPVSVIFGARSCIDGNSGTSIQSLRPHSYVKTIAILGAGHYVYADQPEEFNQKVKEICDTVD
EWS-Fli block = inhibitors of EWS/Fli oncoprotein transcriptional activity; A673 NR0B1-luciferase reporter, viability-normalised; inhibition, % at 12.6 µM; 0.67% of 350,000 active;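 active means mean inhibition of at least 50% after viability correction, with every replicate also passing that limit; inconclusive means mean reaches 50% but only one of two replicates passes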;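 further: firefly luciferase signal divided by Alamar Blue viability fluorescence both relative to DMSO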
PAX8 inh HTS = inhibitors of PAX8 transcriptional activity in RMG-I cells. inhibition, % at 12.6 µM. 1.2% of 360,000 active. RMG-I TPO-luciferase reporter, SteadyGlo, 24 h;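 active means mean replicate inhibition at least 60% with every replicate also reaching 60%; inconclusive means only one of the two criteria is met; inactive means mean below 60% and not all replicates reaching 60%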;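 further: luciferase light reporting Pax8 driven TPO promoter activity; plate controls were median of neutral control wells for no effect and mitoxantrone controls for full effect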
DNA binding = binds DNA displacing acridine orange | shares compounds with EWS-Fli block | salmon sperm DNA acridine orange fluorescence polarization | AC35, µM (titrated, usually from 68 µM), inactives show top-dose activity change, negative = DNA binding | 2% of 640 active;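 active means fitted curve reaches a 35% signal fall AC35 below twice the sample's top valid tested dose, actives reach about 48 µM in these data; inactive means the rest, including activity in the rising direction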;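 further: lower polarization ratio signals compound binding to DNA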
An asterisk follows results filed as active; ? = inconclusive; . = no result shown. This is a sample that favours compounds with a hit; in the whole collection about 3% have one here.

SMILES | Peg3 promoter | TRPM1 prom inh | Shn3 3UTR inh | ABHD5 PLIN5 PPI | EWS-Fli block | PAX8 inh HTS | DNA binding
COc1cc(OC)cc(-c2cc3nc(C)c(CCC(=O)NCc4ccccc4)c(C)n3n2)c1 | 21 | 30 | 66 | 4 | 57* | 18 | -9%
C[C@@H]1CN([C@@H](C)CO)C(=O)c2cc(-c3ccccc3F)cnc2O[C@@H]1CN(C)C(=O)C1CCC1 | . | . | . | . | -8 | . | .
CC[C@]12c3[nH]c4cc(-c5ccco5)ccc4c3CCN1C(=O)[C@@H](CC(=O)NCCc1ccccn1)C[C@@H]2C(=O)N1CCN(C(=O)C2CC2)CC1 | -6 | -7 | -11 | 14 | -1 | 9 | .
CC(C)CC(NC(=O)c1cccs1)c1nnc(SCc2ccc(Cl)c(Cl)c2)n1C (stereo not given) | 36 | 0 | 5 | 2 | 76* | 14 | -21%
O=C1CCCN1CCCNCCCn1cnc2c(OCc3ccccc3)ncnc21 | 5 | 4 | -34 | -4 | 4 | 8 | .
COCC(=O)Nc1ccc2c(c1)[C@H]1C[C@@H](CC(=O)NCc3ccc(-c4ccccc4)cc3)O[C@@H](CO)[C@H]1O2 | . | . | . | . | 5 | 18 | .
S=C(NCCN1CCOCC1)Nc1ccccc1Cl | -11 | 0 | 14 | 7 | 83* | 9 | 0%
CCOc1cc2[nH]c(=S)n(Cc3ccc(C(=O)NCCN(CC)CC)cc3)c(=O)c2cc1OCC | -12 | 3 | 5 | 2 | 58* | -33 | 3%
c1cncc(-c2ccc([C@@H]3[C@H]4CNC[C@@H]3N4CC3CCOCC3)cc2)c1 | . | . | . | . | 51* | -9 | 3%
C/C=C/c1ccc2c(c1)[C@H]1[C@H](CCN1C(=O)Cc1cccnc1)[C@H](CO)N2C | . | . | . | . | 3 | 5 | .
CO[C@H]1CN(C)C(=O)c2cc(NC(C)=O)ccc2OC[C@H](C)N(Cc2cc(F)ccc2F)C[C@H]1C | . | . | . | . | 5 | 19 | .
CO[C@H]1CN(C)C(=O)c2cc(NC(=O)NC3CCCC3)ccc2OC[C@@H](C)N(C)C[C@@H]1C | . | . | . | . | 4 | . | .
Nc1ccc2oc(-c3cc(Br)ccc3Cl)nc2c1 | -55 | 49 | 19 | -5 | 54* | . | -7%
C[C@H]1O[C@@H](O[C@H]2[C@@H](O)C[C@H](O[C@H]3[C@@H](O)C[C@H](O[C@H]4CC[C@@]5(C)[C@H](CC[C@@H]6[C@@H]5C[C@@H](O)[C@]5(C)[C@@H](C7=CC(=O)OC7)CC[C@]65O)C4)O[C@@H]3C)O[C@@H]2C)C[C@H](O)[C@@H]1O | 103* | 67* | -23 | -1 | 66* | 109* | -4%
CCCC(=O)Nc1ccc2c(c1)C(=O)N(C)C[C@H](OC)[C@@H](C)CN(C(C)=O)[C@@H](C)CO2 | . | . | . | . | -1 | . | .
C[C@@H]1CN([C@@H](C)CO)C(=O)c2cccc(NC(=O)CCCCCC(=O)Nc3ccccc3N)c2O[C@@H]1CN(C)Cc1ccc(Oc2ccccc2)cc1 | . | . | . | . | 53* | 26 | -4%
Cc1noc(C)c1NC(=O)Nc1ccc2c(c1)CC(=O)N([C@H](C)CO)C[C@@H](C)[C@H](CN(C)Cc1ccc(C(F)(F)F)cc1)O2 | . | . | . | . | -1 | 26 | .
CCCCC[n+]1ccn(-c2nc3ccccc3nc2[N-]S(=O)(=O)c2ccc(C)cc2)c1 | 21 | 9 | 4 | -3 | . | 14 | .
C[C@@H]1CN([C@H](C)CO)C(=O)c2cc(C#CCN(C)C)cnc2O[C@H]1CN(C)Cc1ccc(-c2ccccc2)cc1 | . | . | . | . | 54* | . | -17%
O=C(COC(=O)c1ccc2c(c1)C(=O)N(c1cccc3ncccc13)C2=O)c1ccc(Cl)cc1 | 13 | 48 | -1 | 6 | 12 | 12 | .
C[C@@H]1CN([C@H](C)CO)S(=O)(=O)c2ccc(C#Cc3ccncc3)cc2O[C@@H]1CN(C)C(=O)Nc1ccc2c(c1)OCO2 | . | . | . | . | 65* | 70* | -4%
CCSc1nnnn1-c1ccccc1 | -4 | -8 | -2 | -4 | . | . | .
C[C@H]1CN([C@@H](C)CO)C(=O)c2cccc(NC(=O)c3ccc(-c4nccs4)cc3)c2O[C@@H]1CN(C)Cc1ccc(C(=O)Nc2ccccc2N)cc1 | . | . | . | . | 52* | . | 7%
COc1cc(/C=N\Nc2nc(-c3ccc(C)cc3)c(NC(C)=O)s2)ccc1O | -25 | -13 | -6 | 0 | 54* | 5 | -11%
COc1ccc(NC(=O)N2CCCCN3[C@@H](CO)[C@H](c4ccc(C5=CCCCC5)cc4)[C@@H]3C2)cc1 | . | . | . | . | 71* | -12 | -2%
SMILES | Peg3 promoter | TRPM1 prom inh | Shn3 3UTR inh | ABHD5 PLIN5 PPI | EWS-Fli block | PAX8 inh HTS | DNA binding
Cn1c2c(c(=O)n(C)c1=O)C(C(F)(F)F)(C(F)(F)F)N=C(c1ccccc1Cl)N2 | 12 | 4 | -15 | -1 | . | 10 | .
C[C@H](CO)N1C[C@H](C)[C@H](CN(C)Cc2ccc(C(=O)Nc3ccccc3N)cc2)Oc2c(cccc2N(C)C)C1=O | . | . | . | . | 54* | 9 | 4%
Nc1ccc(-c2cc3ccccc3c(=O)o2)cc1 | -45 | 74* | 38 | 3 | 64* | -14 | -24%
COc1ccc(CCCNC(=O)C2Cc3c(-c4ccc5c(c4)OCO5)ccnc3O2)cc1 (stereo not given) | 15 | . | -3 | 7 | 53* | 28 | -2%
C[C@H]1CN([C@@H](C)CO)C(=O)Cc2cc(NC(=O)CCCCCC(=O)Nc3ccccc3N)ccc2O[C@H]1CN(C)S(=O)(=O)c1ccc(Cl)cc1 | . | . | . | . | 43 | 8 | .
CO[C@H]1CN(C)C(=O)c2ccc(NC(=O)NC(C)C)cc2OC[C@H](C)N(CC2CC2)C[C@@H]1C | . | . | . | . | -5 | 2 | .
COc1ccc(OC)c(/C=C/c2ccnc3ccccc23)c1 | -24 | 5 | -5 | 2 | 70* | 33 | -14%
Cc1occc1-c1n[nH]c(=S)n1C | 0 | 4 | -4 | 4 | 75* | 6 | -7%
C[C@@H]1CN([C@H](C)CO)C(=O)Cc2cc(NC(=O)CCCCCC(=O)Nc3ccccc3N)ccc2O[C@@H]1CN(C)CC1CCCCC1 | . | . | . | . | 61* | -1 | 2%
